The record followed here is article PMC5540273 (PLoS ONE, 2017).

Test systems include CDC2L2; CDK2; CDK3; CDK4-cyclinD1; CDK4-cyclinD3; CDK4; CDK5; CDK7.
Common to all, as to details: concentration: 1 μM,replicates: in singlicate; n = 1
Another experiment has as its system T1, CDC2L5.
T1 construct: gene CDK13

The subject of the next experiment is T2, CDK11.
T2 construct: gene CDK19
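Also: KINOMEscan kinase panel screen.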

Regarding `Cc1ccc2c(-c3ccnc(Nc4ccc(C(F)(F)F)cc4)n3)cnn2n1` [GW819776], the “%Inh” value in the experiment with CDC2L2 is on record as 0%; with CDC2L5, 0%; in the experiment with CDK11, 0%; with CDK2 it was 15%; in the experiment with CDK3 it was 13%; in the experiment on CDK4-cyclinD1 it was 0%. The “%Inh” value in the experiment on CDK4-cyclinD3 came to 0%; in the experiment with CDK4 it was 16%; with CDK5, 0%; in the experiment on CDK7 it was 47%.
`Cc1nnc(-c2ccc3occ(-c4ccc(S(C)=O)cc4)c3n2)o1` (centres unmarked): the “%Inh” value in the experiment with CDC2L2 amounted to 0%; in the experiment with CDC2L5, 0%; in the experiment on CDK11 it was 0%; in the experiment on CDK2 it was 6%; in the experiment with CDK3 it was 0%; in the experiment on CDK4-cyclinD1, 0%. Further, the “%Inh” value in the experiment with CDK4-cyclinD3, in the experiment with CDK4, in the experiment on CDK5 and in the experiment on CDK7 was 0% each time.
As to `Cc1ccn2nc(-c3ccc(F)cc3)c(-c3ccncc3)c2c1.Cl` [GW457859], the “%Inh” value in the experiment with CDC2L2 was determined as 24%; with CDC2L5 it was 0%; with CDK11, 1%; with CDK2 it was 0%; in the experiment on CDK3, 2%; in the experiment with CDK4-cyclinD1, 18%. Further, the “%Inh” value is reported as 0% in the experiment on CDK4-cyclinD3, 50% with CDK4, 0% with CDK5 and 47% in the experiment on CDK7.
`COc1cc2ncn(-c3cc(OCC4CCCCC4)c(C(N)=O)s3)c2cc1OC` [GSK204559]: the “%Inh” value is listed as 6% with CDC2L2; 0% with CDC2L5; 12% with CDK11; 0% with CDK2; 21% in the experiment with CDK3; 0% in the experiment on CDK4-cyclinD1. For the same compound, the “%Inh” value in the experiment with CDK4-cyclinD3 stood at 0%; in the experiment with CDK4 it was 8%; with CDK5, 0%; in the experiment with CDK7, 86%.
Consider `Cc1cccc2c(-c3ccncc3)c(-c3ccc(F)cc3)nn12.Cl` [GW461487], for which the “%Inh” value in the experiment on CDC2L2, with CDC2L5, with CDK11, with CDK2, in the experiment on CDK3 and in the experiment on CDK4-cyclinD1 was 0% throughout. Moreover, the “%Inh” value turned out to be 0% in the experiment on CDK4-cyclinD3, 36% in the experiment on CDK4, 0% in the experiment with CDK5 and 0% with CDK7.
Take `C[C@@H](Oc1cc(-n2cnc3ccc(-c4ccncc4)cc32)sc1C(N)=O)c1ccccc1Cl` [GSK483724]: the “%Inh” value in the experiment on CDC2L2 amounted to 7%; in the experiment with CDC2L5 it was 0%; in the experiment with CDK11, 73%; with CDK2, 30%; with CDK3, 36%; in the experiment on CDK4-cyclinD1 it was 0%. The “%Inh” value is 0% in the experiment on CDK4-cyclinD3, 27% in the experiment on CDK4, 1% in the experiment on CDK5 and 0% in the experiment on CDK7.
For `C[C@@H](Oc1cc(-n2cnc3cc(-c4ccncc4)ccc32)sc1C(N)=O)c1ccccc1Cl` [GSK479719], the “%Inh” value in the experiment on CDC2L2 is on record as 0%; in the experiment with CDC2L5 it was 0%; with CDK11, 0%; with CDK2, 42%; with CDK3 it was 29%; with CDK4-cyclinD1, 0%. Besides, the “%Inh” value with CDK4-cyclinD3 is listed as 21%; in the experiment with CDK4 it was 0%; with CDK5, 0%; in the experiment on CDK7 it was 1%.
On to `Cn1ccc2ncnc(Oc3ccc(NC(=O)Nc4ccnc(C(F)(F)F)c4)c(Cl)c3)c21`, for which the “%Inh” value in the experiment on CDC2L2 came out at 0%; with CDC2L5 it was 20%; with CDK11, 98%; in the experiment on CDK2, 0%; in the experiment with CDK3, 0%; with CDK4-cyclinD1, 0%. In addition, the “%Inh” value is recorded as 0% in the experiment with CDK4-cyclinD3, 0% in the experiment with CDK4, 0% in the experiment on CDK5 and 1% in the experiment on CDK7.
`Cl.Nc1n[nH]c2cc(-c3ccccn3)ccc12` [GSK2189892]: the “%Inh” value in the experiment with CDC2L2 amounted to 23%; in the experiment on CDC2L5 it was 0%; in the experiment on CDK11, 2%; in the experiment on CDK2, 0%; with CDK3 it was 0%; in the experiment with CDK4-cyclinD1, 0%. Besides, the “%Inh” value in the experiment on CDK4-cyclinD3, in the experiment on CDK4, in the experiment on CDK5 and in the experiment on CDK7 was 0% each time.
For the compound `Cn1ccc2ncnc(Oc3ccc(NC(=O)Nc4cc(C(C)(C)C)on4)c(Cl)c3)c21`, the “%Inh” value is 4% in the experiment with CDC2L2; 26% in the experiment on CDC2L5; 100% in the experiment with CDK11; 12% in the experiment with CDK2; 2% in the experiment on CDK3; 0% in the experiment with CDK4-cyclinD1. The “%Inh” value with CDK4-cyclinD3 is 2%; in the experiment on CDK4, 2%; in the experiment on CDK5, 0%; in the experiment with CDK7 it was 55%.
For `COC(=O)c1cccc(NC(=O)NC2CCN(c3ccnc(NCc4ccc(F)cc4)n3)CC2)c1` [GSK1379860], the “%Inh” value with CDC2L2 is 0%; in the experiment on CDC2L5 it was 0%; in the experiment with CDK11 it was 12%; in the experiment with CDK2 it was 0%; in the experiment with CDK3, 9%; with CDK4-cyclinD1, 0%. Further, the “%Inh” value is given as 0% in the experiment with CDK4-cyclinD3, 0% in the experiment on CDK4, 2% with CDK5 and 0% with CDK7.
Take `C[C@@H]1CNc2c(sc3ccc4nc(-c5ccc(O)cc5)ccc4c23)C(=O)N1`: the “%Inh” value in the experiment on CDC2L2 came out at 6%; in the experiment with CDC2L5 it was 0%; in the experiment on CDK11 it was 37%; with CDK2, 0%; in the experiment on CDK3, 12%; in the experiment on CDK4-cyclinD1, 30%. Moreover, the “%Inh” value in the experiment on CDK4-cyclinD3 was found to be 0%; with CDK4 it was 4%; in the experiment on CDK5 it was 25%; in the experiment with CDK7, 82%.
For `OCCn1cc(-c2cnc3nnn(Cc4ccc5ncccc5c4)c3n2)cn1`, the “%Inh” value with CDC2L2 was 0%; in the experiment on CDC2L5 it was 0%; in the experiment on CDK11 it was 0%; in the experiment on CDK2, 0%; with CDK3 it was 5%; in the experiment with CDK4-cyclinD1 it was 0%. The “%Inh” value was 0% in the experiment with CDK4-cyclinD3, 0% in the experiment with CDK4, 0% in the experiment with CDK5 and 15% in the experiment on CDK7.
With `COc1cc(Nc2nccc(N3CCC(NC(=O)c4cccc(C#N)c4)C3)n2)cc(OC)c1OC` (centres unmarked) [GSK1379751], the “%Inh” value was determined as 36% in the experiment with CDC2L2; 0% with CDC2L5; 12% in the experiment with CDK11; 0% in the experiment on CDK2; 0% in the experiment with CDK3; 5% in the experiment on CDK4-cyclinD1. Moreover, the “%Inh” value in the experiment on CDK4-cyclinD3 is listed as 0%; in the experiment on CDK4 it was 27%; with CDK5, 0%; in the experiment with CDK7, 0%.
Turning to `C[C@@H]1CNc2c(sc3ccc4nc(-c5ccncc5)ccc4c23)C(=O)N1`, the “%Inh” value was 2% with CDC2L2; 0% in the experiment on CDC2L5; 25% in the experiment with CDK11; 0% with CDK2; 0% in the experiment on CDK3; 0% with CDK4-cyclinD1. Also, the “%Inh” value in the experiment on CDK4-cyclinD3 was 2%; with CDK4 it was 0%; with CDK5, 11%; in the experiment with CDK7, 77%.
On to `CCn1c(-c2nonc2N)nc2cncc(CNC3CCNCC3)c21.Cl` [SB-747651], for which the “%Inh” value in the experiment on CDC2L2 is 0%; in the experiment with CDC2L5 it was 0%; in the experiment on CDK11 it was 5%; in the experiment with CDK2, 0%; with CDK3, 11%; with CDK4-cyclinD1 it was 0%. Also, the “%Inh” value turned out to be 14% in the experiment on CDK4-cyclinD3, 33% in the experiment with CDK4, 0% in the experiment with CDK5 and 0% in the experiment on CDK7.
As to `CCCC(=O)Nc1n[nH]c2ncccc12` [SB-601436], the “%Inh” value was determined as 0% in the experiment on CDC2L2; 0% in the experiment with CDC2L5; 0% in the experiment on CDK11; 0% with CDK2; 1% in the experiment on CDK3; 0% in the experiment with CDK4-cyclinD1. Further, the “%Inh” value in the experiment on CDK4-cyclinD3, in the experiment with CDK4, in the experiment on CDK5 and in the experiment on CDK7 was 0% throughout.
